# Compound activity from PubChem BioAssay.
# An excerpt weighted towards active compounds, which were near 5.4% of everything screened.
# Six1-Eya2 inh = qHTS Assay for Inhibitors of the Six1/Eya2 Interaction; activity change, % (test concentration not listed); AID 651725, 2012; AlphaScreen GST-Six1/His-Eya2 binding, biochemical; stronger effect = lower value; actives 0.56% (n = 360,000); Homeobox protein SIX1 (Homo sapiens) + Protein phosphatase EYA2 (Homo sapiens), …; in the data active = activity change below about -65%; inconclusive = mostly about -30% to -63%; also: % is scaled to controls: 0 for no effect and ±100 for the full control effect
# Target sequence (O00167 whole entry, looked up): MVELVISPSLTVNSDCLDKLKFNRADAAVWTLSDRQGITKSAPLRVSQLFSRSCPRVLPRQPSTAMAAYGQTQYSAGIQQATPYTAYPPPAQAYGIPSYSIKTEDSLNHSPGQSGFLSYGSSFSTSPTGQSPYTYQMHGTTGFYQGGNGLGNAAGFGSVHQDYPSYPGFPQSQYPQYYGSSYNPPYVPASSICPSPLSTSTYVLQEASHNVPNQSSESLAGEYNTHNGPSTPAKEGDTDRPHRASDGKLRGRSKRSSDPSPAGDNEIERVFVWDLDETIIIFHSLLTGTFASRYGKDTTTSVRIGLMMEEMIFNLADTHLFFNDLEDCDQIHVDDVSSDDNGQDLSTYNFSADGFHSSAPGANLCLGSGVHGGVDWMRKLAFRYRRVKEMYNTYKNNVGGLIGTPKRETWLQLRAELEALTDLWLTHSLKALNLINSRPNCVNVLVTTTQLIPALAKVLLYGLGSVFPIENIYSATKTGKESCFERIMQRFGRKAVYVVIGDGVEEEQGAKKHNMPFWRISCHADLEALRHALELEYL
# Target sequence (Q15475 whole entry, looked up): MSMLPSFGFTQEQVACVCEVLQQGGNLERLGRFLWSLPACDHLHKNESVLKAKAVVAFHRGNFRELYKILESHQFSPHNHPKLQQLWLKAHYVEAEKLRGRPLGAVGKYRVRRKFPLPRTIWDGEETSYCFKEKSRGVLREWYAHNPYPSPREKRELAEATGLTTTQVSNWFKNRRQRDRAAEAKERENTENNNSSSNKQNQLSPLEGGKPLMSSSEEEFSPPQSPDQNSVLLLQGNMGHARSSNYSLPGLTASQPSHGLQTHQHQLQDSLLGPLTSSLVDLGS
#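 Compounds are tested against tagged Six1 and Eya2 proteins bridged by glutathione donor and nickel acceptor beads; after a one-hour incubation at 37 °C without light, AlphaScreen emission is recorded.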
# VP16 counter = VP16 counterscreen qHTS for inhibitors of ROR gamma transcriptional activity. AID 2546, 2010. Potency, µM (titrated, usually from 53.6 µM), without a hit: at the top dose activity, negative = inhibition, actives largely listed as inhibitors. Drosophila S2 Gal4-VP16 UAS-luciferase, luminescence, 20 h. actives 3.5% (n = 310,000);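 also: Gal4-VP16 expression switched on by copper sulfate through the metallothionein promoter; potency is read from the fitted curve at half-maximal effect; % is scaled to controls: 0 for no effect and ±100 for the full control effect; nearly all actives have a fitted effect of over 50% in size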
# CtBP-E1A inh = qHTS Assay for Inhibitors of the CtBP/E1A Interaction; activity change, % (test concentration not listed); CtBP / adenovirus E1A interaction (AlphaScreen); AID 651724, 2012; actives 0.49% (n = 340,000); AlphaScreen GST-E1A/His-CtBP binding, 1536-well; stronger effect = lower value; in the data active = activity change below about -65%; inconclusive = mostly about -30% to -63%; also: % is scaled to controls: 0 for no effect and ±100 for the full control effect
#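 Protein mix (5X: 125 nM each GST-E1A, His-CtBP) was incubated with pinned compound 2 h at 37 deg C in dark, in 50 mM Tris pH 8.0 buffer with 300 mM NaCl. Glutathione donor and nickel acceptor beads followed; AlphaScreen signal read after 1 h.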
# RORgamma inh = qHTS for inhibitors of ROR gamma transcriptional activity | Drosophila S2 Gal4-RORgamma UAS-luciferase reporter, 20 h | Potency, µM (top dose mostly 53.6 µM), for inactives: at the top dose activity change, negative = inhibition, most hits filed as inhibitors | actives 5.4% (n = 310,000) | AID 2551, 2010; also: potency is read from the fitted curve at half-maximal effect; % is scaled to controls: 0 for no effect and ±100 for the full control effect; nearly all actives have a fitted effect of over 60% in size
#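 Schneider cells (Drosophila), stable Gal4 DBD–ROR gamma + UAS-luc; 1 hr cmpd preincubation; Cu2+ induction 700 uM final; 20 hr ambient; luminescence.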
# p53 reactivator = qHTS assay for re-activators of p53 using a Luc reporter | H1299 p53-A138V BP100-luciferase reporter, luminescence, 24 h | Potency, µM (doses to about 92.2 µM), without a hit: at the highest dose activity change, positive = activation, hits mostly activators | actives 0.063% (n = 320,000) | AID 504706, 2011; also: potency is read from the fitted curve at half-maximal effect; % of control where 0% means no effect; nearly all actives have a fitted effect of over 45% in size
#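 H1299 (p53-null), stable ts p53-A138V + BP100-Luc; 1000 cells/well, Opti-MEM/10% FBS; cpd 4 pt, 1:5; 24 h, 37 deg C, 5% CO2; detection reagent 10 min RT; luminescence.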
# * marks the source's active call; other numbers are inactive results; ? = inconclusive; · = not tested or not shown; [ ] = another dose, or the depositor's remark. Unless noted, calls follow the shape of the dose curve; as a rule, active = well fitted curve in the direction sought with a large enough effect; inconclusive = small, poorly fitted or top-dose-only effect, or another doubt; inactive = no such curve, though single readings can be large; an effect the other way counts as inactive or inconclusive.
SMILES,Six1-Eya2 inh,VP16 counter,CtBP-E1A inh,RORgamma inh,p53 reactivator
Cc1ccc(NC(=O)NC2CCCCCCC2)c(C)c1,4,-22%,1,-6%,16%
O=c1c2c(nc3cc(-c4ccc(F)cc4)[nH]n13)CCCC2,-1,11µM*,-14,8.9µM*,7%
O=C(N/N=C/c1ccc([N+](=O)[O-])cc1)c1cccc2cc[nH]c12,0,-3%,·,-12%,25%
O=C(c1ccccc1)c1nc[nH]c1C(=O)Nc1ccccc1,5,1.6µM*,-2,0.71µM*,-3%
CC1CCN(C(=O)c2[nH]cnc2C(=O)Nc2cccc(Cl)c2)CC1,-19,·,-6,·,-13%
Cc1nc2c(O)cccc2c(=O)[nH]1,·,7%,·,-18%,·
CC(C)(C)OC(=O)NCCc1nnc(S(=O)(=O)Cc2ccc(Cl)cc2Cl)o1,9,7.1µM*,3,?,-30%
O=S(=O)(/N=S1/CC=CCN1S(=O)(=O)c1ccccc1)c1ccccc1 (stereo unspecified),6,?,0,11µM*,-25%
Cc1ccc(/C=N/Nc2ncc(Cl)cc2Cl)s1,-8,7.1µM*,3,4.5µM*,?
OC(c1ccc(Cl)c(Cl)c1)c1ncc(-c2ccccc2F)[nH]1 (stereo unspecified),-4,·,-8,·,·
COc1ccc(N2C(=O)CC(N(CCc3ccc(OC)c(OC)c3)C(=S)Nc3ccccc3)C2=O)cc1 (stereo unspecified),8,0.79µM*,-4,?,-1%
COc1cc2[nH]c(=S)nc(NCCc3ccc(S(N)(=O)=O)cc3)c2cc1OC,-90*,-13%,-90*,0%,-3%
COc1ccc(C(=O)N2CCN(C(=O)c3ccc(-c4ccccc4)cc3)CC2)cc1OC,2,2%,3,22%,-4%
COc1cc(C(=O)NC(=S)NNC(=O)[C@H]2C[C@@H]2c2ccccc2)cc(OC)c1OC,-3,-14%,-4,11µM*,2%
CCOC(=O)c1c(C)[nH]c(C)c1S(=O)(=O)N(C)CC(=O)Nc1cc(C)ccc1OC,-2,-1%,·,0%,-7%
CCCNC(=O)NC(=O)CSc1nc2ccccc2c(=O)n1Cc1ccncc1,9,3%,-18,9%,13%
O=C(C=Cc1cccnc1)c1ccccc1,2,·,0,·,·
COc1cc(/C=N/NC(=S)Nc2cccnc2)cc(OC)c1OC,-25,1%,?,-1%,-2%
O=S(=O)(c1ccc(Cl)c(NC(=S)N/N=C/c2ccc(O)cc2)c1)N1CCOCC1,?,6.3µM*,4,10µM*,7%
COc1ccc(-c2csc(C(O)c3ccc(F)c(OC)c3)n2)cc1 (stereo unspecified),0,·,-5,·,·
CC1=NN(C(=O)c2ccccc2)C(O)(c2ccc(Br)cc2)C1 (stereo unspecified),2,?,2,7.9µM*,1%
CCCn1nc(C(=O)Oc2ccc3c(C)cc(=O)oc3c2)c2ccccc2c1=O,0,-3%,2,2%,15%
Cc1ccc(OCC(=O)NNC(=S)NC(=O)C(C)(C)C)c(Br)c1,-3,4%,-1,11µM*,?
O=C(COc1c(Cl)cccc1Cl)Nc1ccccc1N1CCCC1,-14,-7%,-8,?,-10%
Cc1cc(Br)ccc1OCC(=O)NNC(=O)c1cnccn1,-17,?,·,8.9µM*,10%
SMILES,Six1-Eya2 inh,VP16 counter,CtBP-E1A inh,RORgamma inh,p53 reactivator
O=C(O)CN(CC(=O)O)c1ccccc1OCCOc1ccccc1N(CC(=O)O)CC(=O)O,·,1%,·,-6%,·
CN(C)NC(=S)NC1CC2CCC1C2 (stereo unspecified),3,13µM*,3,5.6µM*,-1%
Cc1ccc(-c2nn(-c3ccccc3)cc2/C=N/NC(=O)c2ccc(Br)o2)cc1,3,4µM*,3,2.8µM*,26%
COc1cccc(C(=O)Nc2cc(S(=O)(=O)N3CCOCC3)ccc2N2CCOCC2)c1,1,·,-4,·,·
CCN(CC(=O)Nc1sc2c(c1C#N)CCCC2)Cc1nc2ccccc2c(=O)[nH]1,7,?,29,5.6µM*,5%
CCNC(=S)NNc1ccccc1,8,4µM*,4,0.71µM*,2%
CCCCC1C2C(=O)N(c3ccc(C)cc3)C(=O)C2ON1c1ccccc1 (stereo unspecified),1,20%,·,23%,14%
N#Cc1ccccc1NC(=S)NC(=O)c1cccnc1,-11,·,7,·,·
O=C(NC(=S)N1CCN(c2ccc([N+](=O)[O-])cc2)CC1)c1ccc(F)cc1,-9,1µM*,-9,1.1µM*,4%
COc1ccc(-c2nc3cc(C)ccn3c2NCc2ccc3c(c2)OCO3)cc1,-12,?,·,7.1µM*,3%
CC1CCN(S(=O)(=O)c2ccc(C(=O)Nc3nnc(C4CC4)o3)cc2)CC1,-14,0.32µM*,-20,0.35µM*,-4%
[O-]/C(=C(\C(=S)Nc1ccccc1F)[n+]1ccccc1)c1ccc(-c2ccccc2)cc1,2,-10%,-2,-25%,-1%
COc1cccc(C(=O)Nc2nnc(-c3ccc(F)cc3)o2)c1,-19,1.8µM*,-4,5µM*,14%
COCCN(CC(=O)NC1CCCCC1)C(=O)CCCC(=O)Nc1ccccn1,5,4%,15,-5%,-2%
CC(O)c1cccc2cc(C(O)CNC(C)(C)C)oc12 (stereo unspecified),·,2%,·,1%,·
CCSc1nc2sc3c(c2c(=O)[nH]1)CCc1ccccc1-3,2,-24%,·,?,?
Cc1noc(C)c1C(=O)N1CCC2(CCCN(C(=O)Nc3cccc(F)c3)C2)CC1,·,7%,·,9%,·
Cc1cc(N2CCCC2)nc2ccc(NC(=S)NCCCOC(C)C)cc12,-2,?,-2,11µM*,-3%
O=C(COC(=O)c1ccc2c(c1[N+](=O)[O-])C(=O)c1ccccc1C2=O)NC1CC1,?,18µM*,?,?,9%
CCC1(c2ccccc2)NC(=O)N(CC(=O)Nc2ccc(N3CCCC3)cc2C)C1=O (stereo unspecified),-17,·,-15,·,-4%
CC(C)OCCCn1c(=S)[nH]c2ncccc2c1=O,4,?,3,8.9µM*,5%
Cc1cccc(NC(=O)Cn2c(O)c(N=NC(N)=S)c3ccccc32)c1,-1,?,-13,?,-2%
CC(=O)Nc1ccccc1C(F)(F)F,0,2%,9,0%,-4%
